In PubChem BioAssay (NCATS) one finds Potency and activity, negative = inhibition data, which are given here for 15 compounds.

Several values for one entry are separate records, joined by “and”; a condition that tells them apart may be missing. Equal values may be shown once. Records with an inconclusive call do not appear. Activity calls are given as the source filed them. Unless noted, the call rests on the fitted dose curve; in most records, active means well fitted curve in the direction sought with a large enough effect; inconclusive means small, poorly fitted or top-dose-only effect, or another doubt; inactive means no such curve, though single readings can be large; an effect the other way counts as inactive or inconclusive.

Experiment [1] is described as follows: qHTS for Inhibitors of Plasmodium falciparum (DD2) proliferation (AID 504314).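 Further: parasite DNA measured by SYBR Green fluorescence after red cell lysis; plate controls were DMSO vehicle for no effect and artemisinin wells for full effect.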 In short, it runs like this:
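P. falciparum Dd2 is grown in erythrocytes with test compound for 72 h at 37C under 5% CO2. Growth is scored by SYBR Green I fluorescence after detergent lysis, relative to artemisinin (0.29 uM) and DMSO controls.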
In general terms: Quantitative high-throughput screening tests each substance at several concentrations.

Experiment [2] can be described thus: qHTS for Inhibitors of Plasmodium falciparum (GB4) proliferation (AID 504315). Further: nearly all actives have a fitted effect of over 50% in size. Further: potency means the concentration at half of the fitted maximal effect. In short, it runs like this:
(§1)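 Parasite growth measured as SYBR Green DNA fluorescence (ex 485, em 535 nm) after overnight lysis following 72 h culture at 37 °C, 0.3% parasitemia, 2.5% hematocrit. Values normalized against DMSO and 0.29 uM artemisinin controls, with plate-stack correction.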

Experiment [3] can be described thus: qHTS for Inhibitors of Plasmodium falciparum (7G8) proliferation (AID 504316). Further: nearly all actives have a fitted effect of over 65% in size. Further: potency means the concentration at half of the fitted maximal effect. In short, it runs like this: as §1
A short description of experiment [4]: qHTS for Inhibitors of Plasmodium falciparum (HB3) proliferation (AID 504318).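 Further: 0% = DMSO vehicle and -100% = artemisinin control; nearly all actives have a fitted effect of over 60% in size.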 In short, it runs like this:
as §1

A short description of experiment [5]: qHTS for Inhibitors of Plasmodium falciparum (CP250) proliferation (AID 504320).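 Further: plate controls were DMSO vehicle for no effect and 0.29 µM artemisinin control for full effect.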 In short, it runs like this: as §1
Experiment [6] has as its target Atrial natriuretic peptide receptor 1 (Homo sapiens) (UniProt P16066). Kind of experiment: Natriuretic polypeptide receptor (hNpr1) antagonism - Pilot CMLD screen (AID 1347052; calls by dose curve;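 further: HEK293 cells with hNpr1 stimulated by hNppA peptide at 0.1 nM; cGMP level read as GloSensor luciferase luminescence after agonist stimulation; series mostly up to about 9.2 µM; on the % scale 0 is the no-effect control and ±100 the full control effect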).

Sequence of Atrial natriuretic peptide receptor 1 (Homo sapiens) (P16066 whole entry, looked up): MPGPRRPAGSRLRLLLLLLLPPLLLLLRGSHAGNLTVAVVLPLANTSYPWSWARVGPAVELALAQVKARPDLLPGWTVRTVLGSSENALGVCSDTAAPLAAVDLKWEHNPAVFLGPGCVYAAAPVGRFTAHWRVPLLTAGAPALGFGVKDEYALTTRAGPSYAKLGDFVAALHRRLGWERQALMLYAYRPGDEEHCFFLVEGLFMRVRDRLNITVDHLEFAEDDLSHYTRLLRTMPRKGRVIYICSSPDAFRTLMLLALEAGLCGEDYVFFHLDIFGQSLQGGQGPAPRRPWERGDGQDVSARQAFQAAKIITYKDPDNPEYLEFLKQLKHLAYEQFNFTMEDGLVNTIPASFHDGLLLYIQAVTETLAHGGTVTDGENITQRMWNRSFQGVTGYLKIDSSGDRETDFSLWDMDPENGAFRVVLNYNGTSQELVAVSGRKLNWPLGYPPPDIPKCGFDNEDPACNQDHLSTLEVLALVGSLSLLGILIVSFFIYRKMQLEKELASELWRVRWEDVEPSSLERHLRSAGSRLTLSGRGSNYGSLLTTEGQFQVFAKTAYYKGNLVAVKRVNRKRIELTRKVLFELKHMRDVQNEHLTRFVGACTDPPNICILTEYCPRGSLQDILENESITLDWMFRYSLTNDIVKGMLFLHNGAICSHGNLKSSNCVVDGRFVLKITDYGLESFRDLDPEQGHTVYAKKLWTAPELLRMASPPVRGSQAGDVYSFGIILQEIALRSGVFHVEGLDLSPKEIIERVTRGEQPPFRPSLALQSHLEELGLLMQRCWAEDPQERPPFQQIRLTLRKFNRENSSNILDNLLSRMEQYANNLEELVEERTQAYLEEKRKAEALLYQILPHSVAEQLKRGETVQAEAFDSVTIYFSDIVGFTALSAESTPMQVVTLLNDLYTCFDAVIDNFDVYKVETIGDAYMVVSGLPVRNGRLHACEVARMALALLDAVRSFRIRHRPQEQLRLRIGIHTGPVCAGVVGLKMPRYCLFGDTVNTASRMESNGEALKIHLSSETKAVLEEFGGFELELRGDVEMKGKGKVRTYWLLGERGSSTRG

For the compound `C#CCCOC(=O)N1C2=NC(C(=O)OC)=C(C(=O)OC)[C@@H]3N(C)c4ccccc4[C@]23C[C@H]1C(=O)OC`, the Potency result in experiment [1], in experiment [2], in experiment [3], in experiment [4], in experiment [5] and in experiment [6] was “inactive” in each case.

Turning to `CCCCC1=CC2=C(c3ccco3)C(=O)C(C)(OC(=O)c3ccc(OC)cc3)C(=O)C2=CN1CCN1CCOCC1` (stereo not given), the Potency entry in experiment [1], in experiment [2], in experiment [3], in experiment [4], in experiment [5] and in experiment [6] was “inactive” each time.

For the compound `COc1cccc([C@H]2Oc3ccc(OC)cc3C(=NOCC[C@@H]3C=C[C@H](OC(C)=O)[C@@H](COC(C)=O)O3)[C@H]2O)c1`, the Potency entry in experiment [1], in experiment [2], in experiment [3], in experiment [4], in experiment [5] and in experiment [6] was “inactive” each time.

In the case of `COC(=O)CCCC1=CC2=CC(=O)C(C)(OC(=O)c3cccs3)C(=O)C2=CN1CCc1ccccn1` (stereo not given), the Potency result in experiment [1], in experiment [2], in experiment [3], in experiment [4], in experiment [5] and in experiment [6] was “inactive” in each case.

Take `C=C(C(=O)OCC)C(=O)c1ccccc1`: the Potency entry in experiment [1], in experiment [2], in experiment [3], in experiment [4], in experiment [5] and in experiment [6] was “inactive” throughout.

As to `C[C@@H]1C=CCCO[C@]12C(=O)N(Cc1ccccc1C(F)(F)F)c1ccccc12`, the Potency result in experiment [1], in experiment [2], in experiment [3], in experiment [4], in experiment [5] and in experiment [6] was “inactive” in each case.

`CCN1C(=O)NC(c2cccs2)C(C(C)=O)=C1C` (stereo not given): the Potency result in experiment [1], in experiment [2], in experiment [3], in experiment [4], in experiment [5] and in experiment [6] was “inactive” throughout.

Turning to `CCCCc1cc2c(cn1)=C(OC(=O)C1CCCC1)C(C)(OC(=O)CC)C(=O)C=2` (stereo not given), in experiment [1], the activity, negative = inhibition is 0.367% [at 1.12 µM] (inactive). The Potency in experiment [2] is 1900 nM (active); in experiment [3], 1.51 µM (active) and 1.69 µM (active). The Potency result in experiment [4], in experiment [5] and in experiment [6] was “inactive” throughout.

As to `COC(=O)[C@H](C=C[C@H](C)Cc1cc(Br)cc(OCc2ccccc2)c1OC)OCc1ccccc1`, the Potency entry in experiment [1], in experiment [2], in experiment [3], in experiment [4], in experiment [5] and in experiment [6] was “inactive” in each case.

For the compound `COC(=O)C=C[C@H]1c2ccccc2[C@@H](OC)[C@@H]1C`, the Potency entry in experiment [1], in experiment [2], in experiment [3], in experiment [4], in experiment [5] and in experiment [6] was “inactive” throughout.

In the case of `C=CC1=C2C=C(C3CC3)N(Cc3ccccc3)C=C2C(=O)C(C)(OC(=O)c2ccco2)C1=O` (stereo not given), the Potency result in experiment [1], in experiment [2], in experiment [3], in experiment [4], in experiment [5] and in experiment [6] was “inactive” throughout.

As for `Cc1cc(O)cc(O)c1C(=O)OC1(C)C(=O)C=C2C=C(C=CCO)OC=C2C1=O` (stereo not given), the Potency result in experiment [1], in experiment [2], in experiment [3], in experiment [4], in experiment [5] and in experiment [6] was “inactive” in each case.

Turning to `COc1ccc2c(c1)O[C@H](c1ccc3c(c1)OCO3)[C@@H](OC(=O)NCCOc1ccccc1)C2=O`, the Potency entry in experiment [1], in experiment [2], in experiment [3], in experiment [4], in experiment [5] and in experiment [6] was “inactive” throughout.

On to `O=C1[C@H]2[C@@H]3[C@@H](O)[C@H](O)CC(=NOCc4ccccc4)[C@@H]3CC[C@H]2C(=O)N1C1CCCCC1`, for which the Potency result in experiment [1], in experiment [2], in experiment [3], in experiment [4], in experiment [5] and in experiment [6] was “inactive” each time.

In the case of `CCCC[C@]12Cc3cc(C#N)ccc3[C@H](O1)c1c(c3ccccc3oc1=O)O2`, the Potency entry in experiment [1], in experiment [2], in experiment [3], in experiment [4], in experiment [5] and in experiment [6] was “inactive” in each case.
